The target of experiment [1] is human Peroxisome Proliferator-activated Receptor alpha (PPARa), PPARA (gene 5465) (UniProt Q07869). The experiment can be described thus: ATG_PPARa_TRANS: Attagene TRANS-FACTORIAL HepG2 Assay for human Peroxisome Proliferator-activated Receptor alpha (PPARa) (AID 2283001). Put shortly: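 Read-out is fluorescence of reporter cDNA fragments resolved by capillary electrophoresis after RT-PCR. Human HepG2 liver cells carried transfected PPARa-Gal4 chimera and GAL4-UAS reporter units, treated 24 h; activity scored as increase over DMSO.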

Experiment [2] addresses Nuclear receptor subfamily 1 group I member 2 (Homo sapiens) (UniProt O75469). As to the kind of experiment: ATG_PXR_TRANS: Attagene TRANS-FACTORIAL HepG2 Assay for human Pregnane X Receptor (PXR) (AID 2283008). Put shortly:
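HepG2 cells transiently transfected with multiple reporter units, here a PXR-GAL4 chimera driving a GAL4-UAS reporter; 24 h compound exposure. Reporter mRNA measured by RT-PCR, FAM labelling and capillary electrophoresis; gain of signal fitted against DMSO baseline.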

Experiment [3] addresses human RAR-related Orphan Receptor beta (RORb), RORB (gene 6096) (UniProt Q92753). The experiment can be described thus: ATG_RORb_TRANS: Attagene TRANS-FACTORIAL HepG2 Assay for human RAR-related Orphan Receptor beta (RORb) (AID 2283010). Put shortly: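 HepG2 cells transiently transfected with GAL4-UAS reporter units expressing chimeric NR-Gal4 protein; reporter mRNA measured 24 h after dosing by RT-PCR, 6-FAM labelling and capillary electrophoresis. Gain-of-signal fitted relative to DMSO baseline.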

Experiment [4] has as its target human Peroxisome Proliferator-activated Receptor delta (PPARd), PPARD (gene 5467) (UniProt Q03181). As to the kind of experiment: ATG_PPARd_TRANS: Attagene TRANS-FACTORIAL HepG2 Assay for human Peroxisome Proliferator-activated Receptor delta (PPARd) (AID 2283002). In outline:
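Cell-based TRANS reporter: HepG2, transient MRTU transfection, 24 h exposure. Readout = reporter mRNA (RT-PCR/CE, 6-FAM). Gain-of-signal fit vs DMSO control.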

For experiment [5], the target named is Peroxisome proliferator-activated receptor gamma (Homo sapiens) (UniProt P37231). As to the kind of experiment: ATG_PPARg_TRANS: Attagene TRANS-FACTORIAL HepG2 Assay for human Peroxisome Proliferator-activated Receptor-gamma (PPARg) (AID 2283007). Put shortly: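 Transient transfection of HepG2 with GAL4-UAS-driven reporter units; chemical dosing 24 h; total RNA → oligo(dT) RT → PCR with reporter primers → 6-FAM primer extension → HpaI digest 2 h 37 C → capillary electrophoresis. Positive direction vs DMSO.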

The target of experiment [6] is human Retinoic Acid Receptor gamma (RARg), RARG (gene 5916) (UniProt P13631). As to the kind of experiment: ATG_RARg_TRANS: Attagene TRANS-FACTORIAL HepG2 Assay for human Retinoic Acid Receptor gamma (RARg) (AID 2283009). In outline:
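HepG2 transiently transfected with GAL4-UAS reporter units and chimeric NR-Gal4 constructs; 24 h compound exposure. Reporter mRNA quantified by RT-PCR, FAM labeling, HpaI digestion and capillary electrophoresis; gain-of-signal versus DMSO.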

Read-out in experiment [7]: Intercellular Adhesion Molecule 1 (ICAM1), ICAM1 (gene 3383)
As to the kind of experiment: BSK_3C_ICAM1: BioMAP Diversity Plus: 3C Assay for Intercellular Adhesion Molecule 1 (ICAM1) Biomarker Activity (AID 2283003; active = hit-call score of the fitted dose curve at least 0.9, where 1 is the maximum; inactive = score below 0.9). The conditions noted are these: primary human endothelial cells (HUVEC); actives raise or lower the signal. In outline: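 HUVEC primary cells stimulated under 3C conditions; ICAM1 measured by ELISA 24 h after compound dosing. Curves fitted bidirectionally against the DMSO baseline. Overt cytotoxicity checked by SRB staining of parallel cultures.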

Experiment [8] can be described thus: BSK_3C_Proliferation: Cell Proliferation Assessment in the BioMAP Diversity Plus: 3C Assay (AID 2283006; active = hit-call score of the fitted dose curve at least 0.9, where 1 is the maximum; inactive = score below 0.9;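 also: potency may reflect either rise or fall in cell number versus DMSO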). Particulars: primary human endothelial cells (HUVEC). Put shortly:
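Subconfluent HUVEC (3C system) cultured with chemical; relative cell number read at 48 h by sulforhodamine B total-protein staining (0.1% SRB after 10% TCA fixation, 560 nm). Bidirectional fit relative to DMSO.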

The target in experiment [9] is human Retinoic Acid Receptor beta (RARb), RARB (gene 5915) (UniProt P10826). As to the kind of experiment: ATG_RARb_TRANS: Attagene TRANS-FACTORIAL HepG2 Assay for human Retinoic Acid Receptor beta (AID 2283004). Put shortly: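 HepG2, transient MRTU transfection, NR–Gal4 chimera, 24 h treatment; RT-PCR plus CE fluorescence detection of reporter mRNA; gain of signal vs DMSO.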

In experiment [10] the target is Retinoic acid receptor alpha (Homo sapiens) (UniProt P10276). As to the kind of experiment: ATG_RARa_TRANS: Attagene TRANS-FACTORIAL HepG2 Assay for human Retinoic Acid Receptor alpha (RARa) (AID 2283005). In outline:
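Reporter transcripts, measured by RT-PCR with fluorescent labeling and capillary electrophoresis after 24 h dosing, reflect activity of an exogenous human RARa–GAL4 fusion in transiently transfected HepG2. Fitted for increase relative to DMSO.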

Molecules are shown by their SMILES. Records with an inconclusive call do not appear. Active and inactive are the calls of the source. The calls were made as follows, unless noted: active = hit-call score of the fitted dose curve at least 0.9, where 1 is the maximum; inconclusive = response in the unintended direction; inactive = score below 0.9.

In PubChem BioAssay (EPA / NIEHS) one finds outcome and AC50 data, which are given here for 52 compounds.

Chain of Peroxisome proliferator-activated receptor gamma (Homo sapiens) (P37231 whole entry, looked up, the tested form may be a part): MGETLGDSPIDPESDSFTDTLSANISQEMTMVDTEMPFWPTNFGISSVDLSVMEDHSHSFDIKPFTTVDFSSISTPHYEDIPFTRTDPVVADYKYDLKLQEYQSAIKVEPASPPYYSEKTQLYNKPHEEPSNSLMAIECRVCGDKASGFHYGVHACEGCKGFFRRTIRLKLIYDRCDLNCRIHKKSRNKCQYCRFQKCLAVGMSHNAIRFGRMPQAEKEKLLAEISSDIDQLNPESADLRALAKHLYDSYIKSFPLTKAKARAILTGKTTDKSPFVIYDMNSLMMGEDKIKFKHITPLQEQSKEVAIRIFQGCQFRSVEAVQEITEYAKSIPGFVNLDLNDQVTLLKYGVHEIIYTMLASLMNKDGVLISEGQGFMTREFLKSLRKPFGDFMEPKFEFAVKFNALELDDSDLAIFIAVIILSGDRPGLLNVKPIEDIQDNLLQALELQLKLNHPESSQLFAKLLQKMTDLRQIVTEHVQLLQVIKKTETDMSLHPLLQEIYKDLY
Chain of human RAR-related Orphan Receptor beta (RORb), RORB (gene 6096) (Q92753 whole entry, looked up, the tested form may be a part): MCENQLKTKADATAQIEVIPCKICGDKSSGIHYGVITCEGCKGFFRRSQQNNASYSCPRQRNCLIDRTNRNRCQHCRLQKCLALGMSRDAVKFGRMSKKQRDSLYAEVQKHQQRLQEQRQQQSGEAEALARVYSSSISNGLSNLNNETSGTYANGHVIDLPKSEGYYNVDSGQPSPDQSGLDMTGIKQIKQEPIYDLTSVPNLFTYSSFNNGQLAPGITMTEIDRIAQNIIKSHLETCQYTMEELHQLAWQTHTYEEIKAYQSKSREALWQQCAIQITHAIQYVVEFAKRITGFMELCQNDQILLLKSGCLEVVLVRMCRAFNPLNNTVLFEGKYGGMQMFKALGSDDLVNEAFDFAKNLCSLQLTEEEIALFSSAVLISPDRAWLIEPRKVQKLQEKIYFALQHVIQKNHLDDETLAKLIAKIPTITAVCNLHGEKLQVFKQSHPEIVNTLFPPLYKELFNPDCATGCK
Chain of human Peroxisome Proliferator-activated Receptor delta (PPARd), PPARD (gene 5467) (Q03181 whole entry, looked up): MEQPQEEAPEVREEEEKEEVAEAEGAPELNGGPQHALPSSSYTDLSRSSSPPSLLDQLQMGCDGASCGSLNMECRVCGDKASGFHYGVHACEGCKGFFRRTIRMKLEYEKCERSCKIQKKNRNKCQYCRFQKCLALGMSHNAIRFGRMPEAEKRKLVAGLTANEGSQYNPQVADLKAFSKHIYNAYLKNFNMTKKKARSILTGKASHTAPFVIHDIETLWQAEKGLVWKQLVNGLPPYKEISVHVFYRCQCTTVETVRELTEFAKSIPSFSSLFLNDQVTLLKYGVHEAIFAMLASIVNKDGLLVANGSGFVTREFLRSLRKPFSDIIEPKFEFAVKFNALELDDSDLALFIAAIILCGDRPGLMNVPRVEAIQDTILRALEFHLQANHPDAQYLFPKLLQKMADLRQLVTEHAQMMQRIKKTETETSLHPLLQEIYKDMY
Chain of human Retinoic Acid Receptor gamma (RARg), RARG (gene 5916) (P13631 whole entry, looked up, the tested form may be a part): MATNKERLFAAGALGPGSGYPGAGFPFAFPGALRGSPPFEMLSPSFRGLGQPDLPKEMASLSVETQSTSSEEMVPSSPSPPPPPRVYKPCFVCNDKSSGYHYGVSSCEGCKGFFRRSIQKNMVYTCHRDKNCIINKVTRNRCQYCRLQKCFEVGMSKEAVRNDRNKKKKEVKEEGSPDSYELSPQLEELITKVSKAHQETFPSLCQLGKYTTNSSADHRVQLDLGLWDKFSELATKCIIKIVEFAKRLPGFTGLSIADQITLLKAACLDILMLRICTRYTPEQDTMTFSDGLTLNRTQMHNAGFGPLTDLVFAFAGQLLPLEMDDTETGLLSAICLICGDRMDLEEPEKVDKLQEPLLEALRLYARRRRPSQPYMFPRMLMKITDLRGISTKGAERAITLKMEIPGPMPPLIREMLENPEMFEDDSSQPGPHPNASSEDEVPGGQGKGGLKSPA
Chain of human Retinoic Acid Receptor beta (RARb), RARB (gene 5915) (P10826 whole entry, looked up, the tested form may be a part): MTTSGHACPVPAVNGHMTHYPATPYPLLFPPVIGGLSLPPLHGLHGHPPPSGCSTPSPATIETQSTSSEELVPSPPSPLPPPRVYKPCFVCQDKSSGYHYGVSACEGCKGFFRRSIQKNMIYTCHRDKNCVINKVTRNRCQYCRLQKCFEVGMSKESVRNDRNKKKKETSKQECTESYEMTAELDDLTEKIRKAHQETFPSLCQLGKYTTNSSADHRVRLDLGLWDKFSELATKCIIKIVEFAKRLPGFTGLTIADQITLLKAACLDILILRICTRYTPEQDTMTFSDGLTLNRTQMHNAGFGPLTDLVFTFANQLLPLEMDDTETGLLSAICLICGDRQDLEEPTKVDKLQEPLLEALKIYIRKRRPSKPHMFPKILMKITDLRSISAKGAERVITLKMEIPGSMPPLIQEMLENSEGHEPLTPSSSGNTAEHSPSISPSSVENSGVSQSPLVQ
Chain of Retinoic acid receptor alpha (Homo sapiens) (P10276 whole entry, looked up, the tested form may be a part): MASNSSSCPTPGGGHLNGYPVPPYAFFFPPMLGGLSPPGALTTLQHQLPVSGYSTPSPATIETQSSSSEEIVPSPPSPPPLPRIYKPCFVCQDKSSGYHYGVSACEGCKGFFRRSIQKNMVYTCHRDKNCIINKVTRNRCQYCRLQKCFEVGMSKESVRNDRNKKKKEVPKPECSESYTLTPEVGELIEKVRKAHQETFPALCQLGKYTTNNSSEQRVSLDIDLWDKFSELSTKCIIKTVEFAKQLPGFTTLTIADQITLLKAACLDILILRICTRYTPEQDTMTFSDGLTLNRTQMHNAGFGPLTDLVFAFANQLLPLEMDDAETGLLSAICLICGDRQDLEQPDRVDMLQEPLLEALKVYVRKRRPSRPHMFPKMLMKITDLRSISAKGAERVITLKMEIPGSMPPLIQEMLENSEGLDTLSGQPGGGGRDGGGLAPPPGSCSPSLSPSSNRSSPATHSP
Chain of Nuclear receptor subfamily 1 group I member 2 (Homo sapiens) (O75469 whole entry, looked up, the tested form may be a part): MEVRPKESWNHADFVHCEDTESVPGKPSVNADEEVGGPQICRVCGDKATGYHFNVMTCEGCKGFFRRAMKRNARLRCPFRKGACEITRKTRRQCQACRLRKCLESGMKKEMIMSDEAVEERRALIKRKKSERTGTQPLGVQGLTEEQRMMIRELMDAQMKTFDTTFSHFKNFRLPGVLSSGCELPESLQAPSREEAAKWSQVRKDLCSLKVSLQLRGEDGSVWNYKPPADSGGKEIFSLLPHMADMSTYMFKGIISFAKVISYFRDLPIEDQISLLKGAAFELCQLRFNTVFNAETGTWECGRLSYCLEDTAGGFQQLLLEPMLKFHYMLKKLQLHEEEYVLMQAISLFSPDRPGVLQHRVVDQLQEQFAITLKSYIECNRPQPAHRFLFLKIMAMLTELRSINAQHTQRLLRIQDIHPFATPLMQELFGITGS
Chain of human Peroxisome Proliferator-activated Receptor alpha (PPARa), PPARA (gene 5465) (Q07869 whole entry, looked up, the tested form may be a part): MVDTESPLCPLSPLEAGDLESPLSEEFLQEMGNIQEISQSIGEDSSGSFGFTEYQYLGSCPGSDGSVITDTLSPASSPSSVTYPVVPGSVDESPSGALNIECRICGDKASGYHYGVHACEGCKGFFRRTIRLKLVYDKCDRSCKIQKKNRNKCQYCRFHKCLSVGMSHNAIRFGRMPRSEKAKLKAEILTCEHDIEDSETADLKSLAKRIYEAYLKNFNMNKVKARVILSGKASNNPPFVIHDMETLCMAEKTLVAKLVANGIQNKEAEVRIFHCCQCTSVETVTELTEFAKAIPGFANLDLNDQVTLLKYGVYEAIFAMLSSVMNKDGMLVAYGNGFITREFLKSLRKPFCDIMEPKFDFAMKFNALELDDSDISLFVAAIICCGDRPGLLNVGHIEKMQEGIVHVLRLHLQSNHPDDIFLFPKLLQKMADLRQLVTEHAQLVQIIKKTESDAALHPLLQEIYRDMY

Consider `NC(=O)NC1NC(=O)NC1=O` (stereo not drawn), for which the call in experiment [1] and in experiment [2] was inactive.
On to `CC(C)[C@@H]1CC[C@@H](C)CC1=O`, for which the outcome in experiment [1], in experiment [2] and in experiment [3] was inactive.
`c1ccc(CCCc2ccccn2)cc1`: in experiment [1], the outcome was inactive. The AC50 (commonly the concentration giving half of the maximal activity seen) in experiment [2] is 18.6 µM (active).
Take `Nc1ccc(S(N)(=O)=O)cc1`: the compound was classed as inactive in [1] and in experiment [2].
Take `CCCCCCCCCCN`: the compound was called inactive in [4].
With `CC(=O)Nc1ccc(CC(=O)O)cc1`, the outcome in [1] and in [3] was inactive.
`CC(C)(C)c1n[nH]c(=S)n(N)c1=O`: the call in experiment [1] and in experiment [2] was inactive.
As to `CCCCCC=CCC(=O)OC`, the compound was called inactive in experiment [1], in [2] and in [3]. Also, in experiment [5], the AC50 was 75.4 µM (active).
`CCCCCCCCCCCCN`: the result in [1] and in experiment [3] was inactive.
Take `O=C(COc1ccc(Cl)cc1)N1CCN(Cc2ccc3c(c2)OCO3)CC1`: the compound was called inactive in [1] and in experiment [2].
In the case of `O=CCCc1ccccc1`, the compound was called inactive in [1] and in experiment [6]. Moreover, in [2], the AC50 is 28.4 µM (active).
For the compound `CC1CCC2CC1C2(C)C` (stereo not drawn), the compound was called inactive in experiment [1] and in experiment [2].
As for `CCCC(C)C=O` (stereo not drawn), the compound was classed as inactive in experiment [1], in [2] and in experiment [3].
Regarding `OCC(CO)(CO)COCC(CO)(CO)CO`, the call in experiment [1] and in experiment [2] was inactive.
For the compound `Nc1ccc(F)c([N+](=O)[O-])c1`, the compound was called inactive in experiment [4].
As to `CC(C#N)(CCC(=O)O)N=NC(C)(C#N)CCC(=O)O` (stereo not drawn), the result in experiment [1], in [2] and in [3] was inactive.
For `Cc1c(N(C)C)c(=O)n(-c2ccccc2)n1C`, the call in experiment [1], in [2] and in [3] was inactive.
For the compound `CCN(CC)CCOC(=O)c1ccc(N)cc1`, the compound was classed as inactive in experiment [1], in experiment [5] and in [3].
Turning to `CC(=O)OCc1ccc2c(c1)OCO2`, the call in experiment [1], in experiment [2] and in [3] was inactive.
Turning to `O=C1NC(=O)c2ccccc21`, the call in experiment [1], in experiment [5] and in [3] was inactive.
Consider `CC(C)[C@H]1CC[C@@H](C)CC1=O`, for which the compound was called inactive in experiment [1], in [2] and in experiment [3].
On to `CCCCO`, for which the call in experiment [1], in experiment [2] and in experiment [3] was inactive.
With `CCCC(=O)OCCC(C)CCC=C(C)C` (stereo not drawn), the compound was classed as inactive in experiment [1], in experiment [2] and in experiment [3].
With `CCCCCC(=O)OCCc1ccccc1`, the outcome in experiment [1] and in [2] was inactive.
Take `CC1CCC(C(C)(C)O)CC1` (stereo not drawn): the call in experiment [1], in [2] and in [3] was inactive.
Take `C=C(C)C(=O)OCCOC(=O)CC(C)=O`: the outcome in experiment [1], in experiment [5], in [2] and in [3] was inactive.
As for `CCCC(=O)C(C)=O`, the outcome in experiment [1], in [2] and in experiment [3] was inactive.
In the case of `Cc1cccc(C)c1C`, the call in experiment [1], in experiment [5] and in experiment [3] was inactive.
Consider `COc1ccc(Cl)cc1C`, for which the call in experiment [1] and in experiment [2] was inactive.
In the case of `Cc1ccc(C=O)cc1`, the compound was classed as inactive in [1], in experiment [2] and in [3].
On to `c1ccc2sc(SN(C3CCCCC3)C3CCCCC3)nc2c1`, for which the outcome in experiment [4], in experiment [7], in experiment [5] and in experiment [3] was inactive. Besides, the AC50 in [8] is 8.86 µM (active); in [2], 0.629 µM (active).
As for `O=C(O)CCCCCCCCCCC(=O)O`, the compound was classed as inactive in experiment [1], in experiment [2] and in [3].
With `OCCOc1cccc(OCCO)c1`, the outcome in experiment [4], in experiment [9], in [5] and in experiment [2] was inactive.
As to `CC(C)(Oc1ccc(CCNC(=O)c2ccc(Cl)cc2)cc1)C(=O)O`, the AC50 in [4] is 79.4 µM (active); in experiment [5] it was 27.6 µM (active). Moreover, in experiment [2], the call was inactive.
`CSc1nc(NC2CC2)nc(NC(C)(C)C)n1`: the compound was classed as inactive in experiment [4]. For the same compound, the AC50 was 31.9 µM (active) in experiment [5] and 1.05 µM (active) in [2].
On to `CC1CC(OC(=O)c2ccccc2O)CC(C)(C)C1` (stereo not drawn), for which the outcome in experiment [4], in experiment [9], in experiment [10], in [2] and in [6] was inactive.
On to `CC(=O)[C@H]1CC[C@H]2[C@@H]3CC=C4C[C@@H](O)CC[C@]4(C)[C@H]3CC[C@]12C`, for which the result in [4] and in experiment [7] was inactive. The AC50 in experiment [2] is 4.3 µM (active).
On to `COc1cc(C(C)(C)C)c(O)c(C(C)(C)C)c1`, for which the outcome in experiment [4], in experiment [5] and in experiment [2] was inactive.
As to `CCOC(=O)c1ccccc1OC`, the compound was called inactive in [4], in [9], in experiment [5], in experiment [2] and in [6].
Regarding `O=C=NC1CCC(CC2CCC(N=C=O)CC2)CC1` (stereo not drawn), the compound was classed as inactive in experiment [4], in experiment [7] and in [2].
Consider `Cc1ccc2ccccc2n1`, for which the compound was classed as inactive in [4], in experiment [9], in experiment [10], in [5], in experiment [2] and in experiment [6]. In [3], the call was inactive.
As to `COc1ccc(Nc2ccccc2)c(C)c1`, in [4], the outcome was inactive. The AC50 was 31.5 µM (active) in experiment [5] and 11.1 µM (active) in experiment [2].
With `CC(C)OP(=O)(CP(=O)(OC(C)C)OC(C)C)OC(C)C`, the compound was classed as inactive in experiment [4] and in experiment [5]. For the same compound, the AC50 in experiment [2] is 3.27 µM (active).
Regarding `COC(=O)C1=C(C)NC(C)=C(C(=O)OCCN(C)Cc2ccccc2)C1c1cccc([N+](=O)[O-])c1` (stereo not drawn), the outcome in experiment [4] was inactive. For the same compound, in [5], the AC50 is 27.7 µM (active).
With `C=C(C)[C@@H]1CCC2=CC(=O)C[C@@H](C)[C@]2(C)C1`, the compound was called inactive in experiment [4], in experiment [5] and in experiment [2].
Turning to `CC(=O)O[C@H](CC(=O)[O-])C[N+](C)(C)C`, the result in experiment [4] and in [5] was inactive.
As for `Fc1c(F)c(F)c(Br)c(F)c1F`, the compound was called inactive in experiment [4], in [9], in [10] and in experiment [2].
As to `O=c1oc(=O)c2cc3c(=O)oc(=O)c3cc12`, the compound was classed as inactive in [4], in experiment [5], in experiment [2] and in experiment [6].
With `CC(C)C(C)(C)C(C)(C)C(C)(C)S`, the outcome in experiment [4] was inactive. The AC50 was 100 µM (active) in experiment [5] and 4.47 µM (active) in experiment [2].
Consider `CC1(CO)CN(c2ccccc2)NC1=O` (stereo not drawn), for which the compound was called inactive in experiment [4], in experiment [9], in [5] and in [2].
`ClCCCl`: the call in experiment [4], in experiment [5], in experiment [2] and in experiment [3] was inactive.
With `CC(=O)OCCC(C)CC(C)(C)C` (stereo not drawn), the call in experiment [4], in [7], in [2] and in experiment [3] was inactive.
